The text below walks through data of PubChem BioAssay (NCATS).

Several values for one entry are separate records, joined by “and”; a condition that tells them apart may be missing. Identical values can stand only once. Records with an inconclusive call do not appear. Some structures have more than one record in an assay (separate samples or runs), and their calls can disagree. Activity calls are given as the source filed them. Unless noted, calls follow the shape of the dose curve; as a rule, active = well fitted curve in the direction sought with a large enough effect; inconclusive = small, poorly fitted or top-dose-only effect, or another doubt; inactive = no such curve, though single readings can be large; an effect the other way counts as inactive or inconclusive.

Assay [1] concerns the target Rap guanine nucleotide exchange factor 3 (Homo sapiens) (UniProt O95398). Briefly: Confirmatory qHTS for antagonist of cAMP-regulated guanine nucleotide exchange factor 3 (EPAC1) (AID 1645880).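 Also: plate controls were DMSO only for no effect and full effect of the ATA control for full effect; nearly all actives have a fitted effect of over 55% in size.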 The method in brief: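 Nucleotide exchange uses 100 nM EPAC1, 250 nM RAP1B-BODIPY-GDP and 50 uM GDP, with compounds in a concentration-titration series. After 5 min at room temperature, fluorescence (480 nm ex/540 nm em) is read every 5 min for 30 min. Data are normalized to control ATA and DMSO.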

Assay [2] has the same target. Description: Confirmatory qHTS for agonist of cAMP-regulated guanine nucleotide exchange factor 3 (EPAC1) (AID 1645881).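 Also: EPAC1 catalysed release of BODIPY-GDP from Rap1B seen as fluorescence loss; 100% = effect of cAMP agonist control; nearly all actives have a fitted effect of over 75% in size.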
Assay [3] deals with Rap guanine nucleotide exchange factor 4 (Homo sapiens) (UniProt Q8WZA2). Briefly: Confirmatory qHTS for agonist of cAMP-regulated guanine nucleotide exchange factor 4 (EPAC2) (AID 1645884).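 Also: nucleotide exchange releases bodipy-GDP from Rap1 and this lowers its fluorescence; % is scaled to controls: 0 for no effect and ±100 for the full control effect; nearly all actives have a fitted effect of over 65% in size.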 On the technique in general: Quantitative high-throughput screening tests each substance at several concentrations.
Assay [4] has as its target Muscarinic acetylcholine receptor M1 (Rattus norvegicus) (UniProt P08482). Description: qHTS Assay for Antagonists of Acetylcholine Muscarinic M1 Receptor: Kinetic Measurement of Intracellular Calcium Response (AID 943). Also: nearly all actives have a fitted effect of over 75% in size. Also: potency is read from the fitted curve at half-maximal effect. The essentials:
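CHO cells stably expressing rat M1 were loaded with no-wash Fluo-4 dye for 1 h at 37C, pre-incubated 10 min with compound, then challenged with EC80 carbachol (100 nM final); kinetic calcium read 4 min, peak/basal ratio.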

Assay [5] shares this target. Briefly: qHTS Assay for Antagonists of Acetylcholine Muscarinic M1 Receptor: Measurement of IP-One Response (AID 944). Also: nearly all actives have a fitted effect of over 75% in size. Also: potency is read from the fitted curve at half-maximal effect. The essentials: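 CHO cells expressing rat M1 receptor, recovered overnight, were pre-incubated 10 min with compound, then stimulated 30 min with carbachol at EC80 (200 nM) in LiCl-containing buffer, pH 7.4. IP1 accumulation was read by HTRF (620/665 nm).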

For assay [6], the target named is Cytochrome P450 2D6 (Homo sapiens) (UniProt P10635). Briefly: qHTS Assay for Inhibitors and Substrates of Cytochrome P450 2D6 (AID 891). Also: nearly all actives have a fitted effect of over 60% in size. Also: potency is read from the fitted curve at half-maximal effect. The method in brief:
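Human CYP2D6 (5 nM) with 30 uM Luciferin-ME EGE (at Km) in 100 mM KPO4, compound preincubated 10 min, then NADPH regeneration system for 60 min at room temperature. Luciferin read by luminescence; normalized to 1.43 uM quinidine.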

Assay [7] has as its target Alpha-galactosidase A (Homo sapiens) (UniProt P06280). Description: Counterscreen for Glucocerebrosidase Inhibitors: qHTS Assay for Human alpha-Galactosidase at pH 4.5 (AID 992). Also: 0% is about no effect. The method in brief:
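Read-out is 4-methylumbelliferone fluorescence (365 nm excitation, 440 nm emission) after a pH 10 NaOH/glycine stop. Reactions held 2 nM enzyme and 80 uM substrate at pH 4.5 for 20 min at room temperature.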
(In general: A counterscreen serves to expose hits that act by an unwanted route or on another target.)

Assay [8] deals with Glutathione peroxidase 1 (Homo sapiens) (UniProt P07203). Briefly: Primary qHTS Assay for Inhibitors of Recombinant Selenoprotein Glutathione Peroxidase 1 (GPX1) (AID 1845191). Also: % is scaled to controls: 0 for no effect and ±100 for the full control effect; nearly all actives have a fitted effect of over 65% in size. The method in brief: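 GR-coupled assay: compounds preincubated 30 min at room temperature with GPX1, then reaction started with CHP; final 10 nM GPX1, 1 mM GSH, 0.5 mM CHP, 0.5 mM NADPH, 100 nM GR, 0.01% BSA, pH 7.5 Tris buffer. NADPH fluorescence (340/450 nm) read at 0 and 15 min.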

Assay [9] in a line: qHTS Assay for Identification of Small Molecule Antagonists for NFkB Signaling Pathway (AID 895; active = well fitted inhibition curve with a large enough effect in the signal ratio, with a control signal flat, not every such curve was filed as active; the % refers to the signal ratio; also: potency is read from the fitted curve at half-maximal effect). The essentials: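 ME-180 NFkB-bla cells (beta-lactamase under NFkB response element), plated overnight, treated with compound then 10 pM TNF alpha (about EC50) for 5 hrs at 37 C. LiveBLAzer FRET read at 460/530 nm emission, 405 nm excitation.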
Assay [10] can be described thus: qHTS profiling for inhibitors of Plasmodium falciparum proliferation (AID 504749).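 Also: 0% = DMSO vehicle and full inhibition = artemisinin control; nearly all actives have a fitted effect of over 60% in size.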 Particulars: P. falciparum in erythrocytes, SYBR Green DNA, 72 h, at 28.7 µM (top of the series). The essentials: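 Readout was DNA-dye fluorescence from lysed cultures, ex 485/em 535 nm. Parasitized red cells had grown 72 h with compound; data scaled between 0.29 uM artemisinin and DMSO wells and corrected using vehicle-only plates.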

The target of assay [11] is Cytochrome P450 2C9 (Homo sapiens) (UniProt P11712). Briefly: qHTS Assay for Inhibitors and Substrates of Cytochrome P450 2C9 (AID 883). Also: nearly all actives have a fitted effect of over 60% in size. Also: potency is read from the fitted curve at half-maximal effect. The method in brief:
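Human CYP2C9 (10nM) with Luciferin-H at 100uM (its KM) in 25mM KPO4; compound preincubated 10 min at 37C, then NADPH regeneration for 60 min at 37C. Luciferin read by luminescence after detection reagent; normalized to 57uM sulphaphenazole as full inhibition.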

The nature of assay [12]: Confirmation and Secondary Assay for Modulators of Hemoglobin Beta Chain Splicing at IVS2 654 locus (AID 910).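 Also: HeLa cells stably carrying EGFP split by mutant beta-globin IVS2-654 intron; % of control where 0% means no effect.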 The essentials:
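HeLa cells stably expressing EGFP interrupted by β-globin IVS2-654 intron, seeded overnight in Opti-MEM/2% FCS, then treated 2 days at 37 °C. Restored splicing read as total peak GFP intensity per well by laser scanning cytometry (488 nm excitation, 500–520 nm emission); 500 nM antisense PNA as control.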

Assay [13] in a line: Confirmation and Secondary Assay for Modulators of Hemoglobin Beta Chain Splicing at IVS2 705 locus (AID 930).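 Also: HeLa cells stably expressing the EGFP-705 splicing reporter; % of control where 0% means no effect.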 The essentials: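 Restored EGFP fluorescence after 2-day compound exposure reports splicing correction in IVS2-705 EGFP reporter HeLa cells; positive control was 500 nM splice-blocking PNA oligo. Signal measured as well total peak GFP intensity (488 nm excitation).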

For assay [14], the target named is Cytochrome P450 3A4 (Homo sapiens) (UniProt P08684). Description: qHTS Assay for Inhibitors and Substrates of Cytochrome P450 3A4 (AID 884). Also: % is scaled to controls: 0 for no effect and ±100 for the full control effect; nearly all actives have a fitted effect of over 50% in size. The method in brief: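 20 nM human CYP3A4 with 25 uM Luciferin-PPXE (at KM) in 200 mM KPO4, preincubated 10 min with compound; NADPH regeneration started a 60 min RT reaction. Luciferin detected by luminescence, normalized to 57 uM ketoconazole as full inhibition.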

A short description of assay [15]: Primary qHTS for inhibitors of nuclear receptor binding SET domain protein 2 (NSD2) in an isogenic RCH-ACV NSD2 p.E1099K mutant (9B) (AID 1645876). Also: potency is read from the fitted curve at half-maximal effect; nearly all actives have a fitted effect of over 70% in size.
A short description of assay [16]: Primary qHTS for inhibitors of nuclear receptor binding SET domain protein 2 (NSD2) in an RCH-ACV wild type WT cells (2C) (AID 1645877). Also: potency is read from the fitted curve at half-maximal effect; nearly all actives have a fitted effect of over 70% in size.
Assay [17] addresses Rap guanine nucleotide exchange factor 4 (Homo sapiens) (UniProt Q8WZA2). Briefly: Confirmatory qHTS for antagonist of cAMP-regulated guanine nucleotide exchange factor 4 (EPAC2) (AID 1645885). Also: % is scaled to controls: 0 for no effect and ±100 for the full control effect; nearly all actives have a fitted effect of over 25% in size.
Assay [18] has as its target Cytochrome P450 2D6 (Homo sapiens) (UniProt P10635). Description: Cytochrome P450 family 2 subfamily D member 6 (CYP2D6) small molecule antagonists: luciferase biochemical (cell-free) qHTS assay (AID 1645840; active = well fitted curve in the direction sought with a large enough effect in the repeat runs; an effect the other way counts as inactive or inconclusive; also: % is scaled to controls: 0 for no effect and ±100 for the full control effect; nearly all actives have a fitted effect of over 55% in size). The method in brief:
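P450-Glo luminescent screen: recombinant CYP2D6 enzyme–proluciferin substrate mix preincubated with compound 10 min at room temperature, then NADPH regeneration added for 1 h at room temperature. Detection reagent added for 20 min; luciferin light read as relative luminescence units.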

Assay [19] deals with Cytochrome P450 2C9 (Homo sapiens) (UniProt P11712). Description: Cytochrome P450 family 2 subfamily C member 9 (CYP2C9) small molecule antagonists: luciferase biochemical (cell-free) qHTS assay (AID 1645842; active = well fitted curve in the direction sought with a large enough effect in the repeat runs; an effect the other way counts as inactive or inconclusive; also: % is scaled to controls: 0 for no effect and ±100 for the full control effect; nearly all actives have a fitted effect of over 55% in size). The essentials: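 Luminescence, after 20 min with luciferin detection reagent, reflected CYP2C9 turnover during a 1 h NADPH-driven reaction at 37C. Enzyme-substrate mix contained 0.4% bovine serum albumin and was preincubated with compound 10 min at room temperature.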
Chain of Cytochrome P450 2C9 (Homo sapiens) (P11712 whole entry, looked up): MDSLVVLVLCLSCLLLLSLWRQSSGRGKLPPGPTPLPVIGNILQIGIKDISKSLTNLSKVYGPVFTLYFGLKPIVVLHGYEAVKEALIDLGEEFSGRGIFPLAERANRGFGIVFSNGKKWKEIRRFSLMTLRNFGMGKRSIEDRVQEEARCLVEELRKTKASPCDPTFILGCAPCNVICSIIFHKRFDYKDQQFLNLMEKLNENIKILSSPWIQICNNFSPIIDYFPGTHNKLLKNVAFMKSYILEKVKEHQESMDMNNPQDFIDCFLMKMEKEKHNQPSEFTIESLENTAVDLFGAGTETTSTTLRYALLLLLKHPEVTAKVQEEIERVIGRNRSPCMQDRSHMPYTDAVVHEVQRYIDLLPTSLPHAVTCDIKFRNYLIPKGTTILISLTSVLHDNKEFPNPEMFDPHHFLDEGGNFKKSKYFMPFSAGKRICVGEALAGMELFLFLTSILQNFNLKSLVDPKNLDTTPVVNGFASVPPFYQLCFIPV

Chain of Alpha-galactosidase A (Homo sapiens) (P06280 whole entry, looked up): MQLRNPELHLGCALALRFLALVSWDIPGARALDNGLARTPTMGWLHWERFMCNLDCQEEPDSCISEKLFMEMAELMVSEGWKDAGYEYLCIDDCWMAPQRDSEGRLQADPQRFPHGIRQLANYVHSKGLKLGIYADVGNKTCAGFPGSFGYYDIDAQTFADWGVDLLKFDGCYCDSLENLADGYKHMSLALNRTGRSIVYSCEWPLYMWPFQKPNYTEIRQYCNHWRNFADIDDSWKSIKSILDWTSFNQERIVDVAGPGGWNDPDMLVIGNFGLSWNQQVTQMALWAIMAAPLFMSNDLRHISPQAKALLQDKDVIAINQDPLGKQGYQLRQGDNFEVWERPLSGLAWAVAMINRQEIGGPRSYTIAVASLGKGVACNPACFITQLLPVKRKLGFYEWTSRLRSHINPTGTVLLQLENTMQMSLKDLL
Chain of Rap guanine nucleotide exchange factor 3 (Homo sapiens) (O95398 whole entry, looked up): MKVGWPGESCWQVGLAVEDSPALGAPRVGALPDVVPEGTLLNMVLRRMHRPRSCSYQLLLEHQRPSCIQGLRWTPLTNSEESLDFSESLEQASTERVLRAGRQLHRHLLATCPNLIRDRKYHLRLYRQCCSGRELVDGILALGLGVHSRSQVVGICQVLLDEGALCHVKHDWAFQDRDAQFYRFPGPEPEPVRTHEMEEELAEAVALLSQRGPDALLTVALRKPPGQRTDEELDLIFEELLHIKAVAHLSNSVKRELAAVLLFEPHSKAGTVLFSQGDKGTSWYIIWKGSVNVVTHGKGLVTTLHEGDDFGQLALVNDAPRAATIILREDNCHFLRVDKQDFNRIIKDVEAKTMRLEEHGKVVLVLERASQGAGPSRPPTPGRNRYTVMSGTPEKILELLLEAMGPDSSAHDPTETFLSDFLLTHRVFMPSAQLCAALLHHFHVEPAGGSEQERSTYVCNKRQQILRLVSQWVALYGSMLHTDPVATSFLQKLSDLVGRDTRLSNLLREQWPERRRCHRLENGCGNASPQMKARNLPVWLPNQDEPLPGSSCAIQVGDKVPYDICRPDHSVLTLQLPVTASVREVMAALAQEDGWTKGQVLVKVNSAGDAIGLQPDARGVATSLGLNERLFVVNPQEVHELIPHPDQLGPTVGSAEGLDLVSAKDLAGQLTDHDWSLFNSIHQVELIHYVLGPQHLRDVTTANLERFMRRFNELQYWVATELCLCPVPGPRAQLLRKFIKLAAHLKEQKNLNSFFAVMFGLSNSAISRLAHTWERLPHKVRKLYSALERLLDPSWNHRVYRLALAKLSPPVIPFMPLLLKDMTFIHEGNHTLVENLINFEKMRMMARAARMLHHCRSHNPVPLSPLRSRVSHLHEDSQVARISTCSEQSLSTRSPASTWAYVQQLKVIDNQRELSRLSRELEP
Chain of Rap guanine nucleotide exchange factor 4 (Homo sapiens) (Q8WZA2 whole entry, looked up): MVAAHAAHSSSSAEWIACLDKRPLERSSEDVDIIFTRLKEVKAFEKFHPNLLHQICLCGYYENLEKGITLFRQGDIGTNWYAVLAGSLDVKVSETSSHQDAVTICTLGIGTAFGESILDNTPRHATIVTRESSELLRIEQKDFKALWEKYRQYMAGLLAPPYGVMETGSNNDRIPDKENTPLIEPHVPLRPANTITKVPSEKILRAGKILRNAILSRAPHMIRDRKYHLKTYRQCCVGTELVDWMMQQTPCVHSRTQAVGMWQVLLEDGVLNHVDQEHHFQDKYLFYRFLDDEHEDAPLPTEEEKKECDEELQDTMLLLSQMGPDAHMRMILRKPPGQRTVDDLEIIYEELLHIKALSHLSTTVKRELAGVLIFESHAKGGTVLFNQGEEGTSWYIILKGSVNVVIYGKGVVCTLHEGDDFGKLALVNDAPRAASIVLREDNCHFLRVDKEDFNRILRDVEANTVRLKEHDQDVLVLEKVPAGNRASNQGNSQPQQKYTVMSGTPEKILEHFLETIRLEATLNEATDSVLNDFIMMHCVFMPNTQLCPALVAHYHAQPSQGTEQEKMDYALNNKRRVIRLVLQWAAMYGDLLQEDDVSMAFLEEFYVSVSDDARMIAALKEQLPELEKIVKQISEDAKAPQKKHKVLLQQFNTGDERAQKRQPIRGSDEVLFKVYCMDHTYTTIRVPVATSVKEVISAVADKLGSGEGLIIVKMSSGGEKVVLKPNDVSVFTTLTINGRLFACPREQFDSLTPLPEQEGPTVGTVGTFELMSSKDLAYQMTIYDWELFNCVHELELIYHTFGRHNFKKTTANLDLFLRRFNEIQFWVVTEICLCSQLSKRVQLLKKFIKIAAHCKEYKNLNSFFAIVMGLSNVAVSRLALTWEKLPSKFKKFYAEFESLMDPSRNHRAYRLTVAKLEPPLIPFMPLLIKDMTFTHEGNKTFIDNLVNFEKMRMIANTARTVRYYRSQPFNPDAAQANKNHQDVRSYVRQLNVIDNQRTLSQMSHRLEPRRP
Chain of Cytochrome P450 2D6 (Homo sapiens) (P10635 whole entry, looked up): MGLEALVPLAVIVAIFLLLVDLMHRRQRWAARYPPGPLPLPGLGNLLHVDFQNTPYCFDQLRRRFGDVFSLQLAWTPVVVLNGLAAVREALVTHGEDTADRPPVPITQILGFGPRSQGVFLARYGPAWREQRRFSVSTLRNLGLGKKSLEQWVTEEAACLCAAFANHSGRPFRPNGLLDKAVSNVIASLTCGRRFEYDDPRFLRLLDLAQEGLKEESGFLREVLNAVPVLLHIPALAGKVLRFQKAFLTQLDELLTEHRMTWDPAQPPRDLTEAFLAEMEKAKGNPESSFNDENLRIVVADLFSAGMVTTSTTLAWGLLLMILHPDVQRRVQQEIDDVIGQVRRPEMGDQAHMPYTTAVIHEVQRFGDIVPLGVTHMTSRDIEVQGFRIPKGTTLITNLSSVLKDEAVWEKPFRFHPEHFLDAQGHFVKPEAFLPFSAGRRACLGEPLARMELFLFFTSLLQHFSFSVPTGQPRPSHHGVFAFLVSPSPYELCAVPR
Chain of Muscarinic acetylcholine receptor M1 (Rattus norvegicus) (P08482 whole entry, looked up): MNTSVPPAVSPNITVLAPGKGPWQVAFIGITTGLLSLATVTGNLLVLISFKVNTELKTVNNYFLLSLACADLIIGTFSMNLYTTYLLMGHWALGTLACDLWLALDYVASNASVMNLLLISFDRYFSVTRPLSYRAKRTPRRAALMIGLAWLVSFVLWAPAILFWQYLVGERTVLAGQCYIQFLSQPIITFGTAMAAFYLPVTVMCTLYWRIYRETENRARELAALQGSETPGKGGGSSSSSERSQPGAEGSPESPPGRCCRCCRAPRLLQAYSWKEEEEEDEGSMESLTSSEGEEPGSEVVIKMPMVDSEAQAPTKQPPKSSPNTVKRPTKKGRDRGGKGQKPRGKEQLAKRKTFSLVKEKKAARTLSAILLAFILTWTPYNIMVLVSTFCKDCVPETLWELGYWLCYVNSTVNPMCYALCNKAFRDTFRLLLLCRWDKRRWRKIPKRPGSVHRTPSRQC
Chain of Cytochrome P450 3A4 (Homo sapiens) (P08684 whole entry, looked up): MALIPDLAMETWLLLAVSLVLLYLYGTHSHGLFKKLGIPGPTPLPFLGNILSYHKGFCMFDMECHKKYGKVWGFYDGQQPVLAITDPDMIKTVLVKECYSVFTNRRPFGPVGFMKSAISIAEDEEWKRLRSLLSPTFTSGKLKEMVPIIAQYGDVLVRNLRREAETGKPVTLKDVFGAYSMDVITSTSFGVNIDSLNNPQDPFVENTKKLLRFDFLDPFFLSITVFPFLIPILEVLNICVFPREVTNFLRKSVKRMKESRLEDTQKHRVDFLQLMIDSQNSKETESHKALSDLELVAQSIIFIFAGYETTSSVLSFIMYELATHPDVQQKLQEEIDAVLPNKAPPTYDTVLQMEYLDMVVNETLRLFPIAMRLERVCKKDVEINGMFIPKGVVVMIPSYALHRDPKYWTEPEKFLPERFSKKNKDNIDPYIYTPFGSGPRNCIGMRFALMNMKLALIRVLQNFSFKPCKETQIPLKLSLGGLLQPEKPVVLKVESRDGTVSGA
Chain of Glutathione peroxidase 1 (Homo sapiens) (P07203 whole entry, looked up): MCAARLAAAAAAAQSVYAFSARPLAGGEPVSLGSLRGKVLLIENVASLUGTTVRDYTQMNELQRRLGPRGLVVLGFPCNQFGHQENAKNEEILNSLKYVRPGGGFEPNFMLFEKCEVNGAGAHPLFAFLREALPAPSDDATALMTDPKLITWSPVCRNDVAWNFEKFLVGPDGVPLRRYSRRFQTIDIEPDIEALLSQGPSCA

For the compound `CCC(=O)N[C@@H]1Cc2ccccc2[C@@H](c2ccccc2)C1`, in assay [1], the Potency result is “inactive”. Further, the call in assay [2] and in assay [3] was inactive.

For the compound `CC(N)=NCCC[C@H](N)C(=O)O`, the Potency entry in assay [4] and in [5] was “inactive” in each case.

`C[C@H](N=C(NC#N)Nc1ccncc1)C(C)(C)C`: the Potency entry in assay [6], in assay [4] and in assay [5] was “inactive” in each case.

Consider `CNCC[C@H](Oc1ccccc1OC)c1ccccc1`, for which the Potency in assay [6] is 5.01 µM (active) and 1.26 µM (active); in assay [4], 14.1 µM (active); in assay [5] it was 11.2 µM (active). Moreover, in assay [7], the compound was classed as inactive.

With `N[C@H](Cc1cnc[nH]1)C(=O)O`, the Potency result in assay [8] is “inactive”.

With `C[C@@H]1C[C@@H]2[C@H]3CCC4=CC(=O)C=C[C@]4(C)[C@]3(F)[C@@H](O)C[C@@]2(C)[C@@]1(O)C(=O)CO`, the Potency in assay [9] is 0.01 µM (active).

Consider `N[C@@H]1CCN(O)C1=O`, for which, in assay [5], the Potency result is “inactive”. In addition, in assay [7], the call was inactive.

In the case of `COC(=O)[C@@H]1[C@@H]2C[C@H]3c4[nH]c5ccccc5c4CCN3C[C@@H]2CC[C@@H]1O`, the values for the activity, negative = inhibition in assay [10] (parasite line A) and in [10] (parasite line B) were 13.9% (inactive) and -2.77% (inactive), respectively.

For `N[C@H](C(=O)O)[C@@H]1C[C@@H]1C(=O)O`, in assay [5], the Potency result is “inactive”.

Regarding `NC[C@](O)(CS(=O)(=O)O)c1ccc(Cl)cc1`, the Potency result in [11], in [6], in assay [4] and in [5] was “inactive” throughout. Moreover, the call in [7] was inactive.

Regarding `COc1cc(N)c(Cl)cc1C(=O)CCC1CCN(CCNS(C)(=O)=O)CC1`, the Potency in assay [11] was 0.251 µM (active).

As to `CC(C)(C)NC[C@H](O)COc1cccc2[nH]c(=O)[nH]c12`, the Potency entry in assay [9] and in assay [5] was “inactive” throughout.

Regarding `CC(N)=NCCCC[C@H](N)C(=O)O`, the Potency entry in assay [11], in assay [4] and in assay [5] was “inactive” throughout.

With `C[C@@](N)(C(=O)O)c1ccc(C(=O)O)cc1`, the Potency entry in assay [9], in assay [4] and in assay [5] was “inactive” each time.

As to `CC(C)[C@@H]1[C@H]2CC[C@H](C2)[C@H]1N`, in [11], the Potency result is “inactive”.

`CC1=C(\C=C/C(C)=C/C=C\C(C)=C\C(=O)O)C(C)(C)CCC1`: in assay [6], the Potency entry was “inactive and 2 µM (active)”. Besides, the call in assay [12] and in [13] was inactive.

Regarding `O=C(O)[C@H]1CN(CCCP(=O)(O)O)CCN1`, the Potency result in [11], in assay [6] and in [4] was “inactive” throughout. Moreover, the outcome in assay [7] was inactive.

For `N[C@H](CCC(=O)N[C@H](CSN=O)C(=O)NCC(=O)O)C(=O)O`, the Potency in [11] was 5.01 µM (active). Further, the Potency entry in assay [9] and in [4] was “inactive” throughout. Also, the compound was classed as inactive in assay [7].

For the compound `CC(C)(C)c1ccc(S(=O)(=O)/C=C\C#N)cc1`, the result in [7] was inactive.

Regarding `C[C@H](NC[C@H](O)CP(=O)(O)Cc1ccccc1)c1ccc(Cl)c(Cl)c1`, the Potency in [6] is 0.0501 µM (active).

As for `N[C@@H](C(=O)O)c1ccc(C(=O)O)c(C(=O)O)c1`, the Potency in assay [6] was 7.94 µM (active).

Consider `CCCCCCCCCCCCC/C=C\[C@@H](O)[C@H](CO)NC(C)=O`, for which the Potency in assay [11] is 3.16 µM (active).

In the case of `N[C@H](C(=O)O)C1[C@H](C(=O)O)[C@H]1C(=O)O` (stereo partly specified), the Potency in assay [6] was 7.94 µM (active).

In the case of `N[C@@H](C(=O)O)[C@H](CC(=O)O)c1ccc(Cl)cc1`, the Potency in assay [6] was 2.51 µM (active).

`COc1ccccc1N1CCN(CCCCN2C(=O)CCC2=O)CC1`: in [11], the Potency is 3.98 µM (active).

In the case of `O=C(O)c1c2ccccc2cc2ccccc12`, the result in assay [12] and in assay [13] was inactive.

`NC1(C(=O)O)CC(C(=O)O)C1` (stereo unspecified): the Potency result in assay [14] was “inactive”.

Consider `Nc1ncnc2c1ncn2[C@@H]1O[C@H](COP(=O)(O)OP(=O)(O)O)[C@@H](O)[C@H]1O`, for which the Potency result in [14] is “inactive”.

Consider `CCN(CC)CC1CCN(c2ncc3ncnc(Nc4ccc(F)c(Cl)c4)c3n2)CC1`, for which the values for the Potency in [15] and in [16] were 9.2 µM (active) and 16.4 µM (active), respectively. The Potency entry in assay [8] was “inactive”.

In the case of `NC(C(=O)O)c1cc(O)c(Cl)c(O)c1` (stereo unspecified), the Potency entry in [1] and in assay [17] was “inactive” each time. Also, the call in [2] and in assay [3] was inactive.

On to `O=C1CC[C@H](C(=O)O)N1`, for which the Potency entry in assay [18] and in [19] was “inactive” in each case.

As to `NC1(C(=O)O)C[C@H](C(=O)O)[C@H](C(=O)O)C1` (stereo partly specified), the Potency in assay [11] is 6.31 µM (active).
